# Results filed as inconclusive are left out. Entries that show only a call come without a potency. The source made the active and inactive calls. Unless noted, calls follow the shape of the dose curve; as a rule, active = well fitted curve in the direction sought with a large enough effect; inconclusive = small, poorly fitted or top-dose-only effect, or another doubt; inactive = no such curve, though single readings can be large; an effect the other way counts as inactive or inconclusive.
# Assays:
# [1] = Primary qHTS for inhibitors of La Crosse Virus (LACV) - induced cell death in SH-SY5Y cells (AID 1508616);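 also: top concentration of the series differs between compounds; higher means more rescue of cells from virus-induced death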
# Procedure, shortened: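 Screening measures cell viability in LACV-infected SH-SY5Y cultures. Compound was added before virus (0.01 MOI), and ATP was detected by luminescence 6 days later.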
# [2] = Counterscreen qHTS for small molecule stabilizers of the endoplasmic reticulum resident proteome: GLuc-NoTag assay (AID 1508627); also: potency is read from the fitted curve at half-maximal effect
# Procedure, shortened: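 Counterscreen line: SH-SY5Y-GLuc-NoTag. Seed, 5 h; compound, 19 h; thapsigargin 100 nM, 4 h; 37C/5% CO2. Readout: secreted GLuc luminescence, coelenterazine 0.07x final, no lysis.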
# [3] = Confirmatory qHTS for small molecule stabilizers of the endoplasmic reticulum resident proteome: Secreted ER Calcium Modulated Protein (SERCaMP) assay (AID 1508628); also: potency is read from the fitted curve at half-maximal effect; nearly all actives have a fitted effect of over 40% in size
# Procedure, shortened: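 GLuc-SERCaMP-expressing SH-SY5Y cells, pretreated 16 h with compound, are challenged with thapsigargin to empty ER calcium stores; after 4 h, coelenterazine is added directly to the medium and luminescence is imaged.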
# Papain (Carica papaya) = Papain (Carica papaya) (UniProt P00784); assay: Primary qHTS assay for inhibitors of the protease papain (AID 1645873);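 also: papain turnover of Z-FR-AMC read as the AMC fluorescence gain over 10 min; series mostly up to about 50 µM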
# Chain of Papain (Carica papaya) (P00784 whole entry, looked up): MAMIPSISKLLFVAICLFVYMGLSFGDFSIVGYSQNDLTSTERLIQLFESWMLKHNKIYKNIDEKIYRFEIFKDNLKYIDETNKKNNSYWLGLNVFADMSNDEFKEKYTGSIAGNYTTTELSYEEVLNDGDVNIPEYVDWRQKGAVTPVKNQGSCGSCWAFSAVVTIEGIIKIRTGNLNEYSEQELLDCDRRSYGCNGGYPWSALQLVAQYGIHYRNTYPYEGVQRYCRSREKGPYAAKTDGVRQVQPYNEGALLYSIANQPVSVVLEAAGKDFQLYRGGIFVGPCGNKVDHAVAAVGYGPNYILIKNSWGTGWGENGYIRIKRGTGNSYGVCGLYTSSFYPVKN
# [4] = biological target: N-terminal Xaa-Pro-Lys N-methyltransferase 1 (Homo sapiens) (UniProt Q9BV86); assay: Confirmatory qHTS for Inhibitors of N-terminal methyltransferase 1 (NTMT1): MTaseGlo Assay (AID 1645874); settings: NTMT1 enzyme, MTase-Glo SAH luminescence; also: potency is read from the fitted curve at half-maximal effect; nearly all actives have a fitted effect of over 65% in size
# Chain of N-terminal Xaa-Pro-Lys N-methyltransferase 1 (Homo sapiens) (Q9BV86 whole entry, looked up): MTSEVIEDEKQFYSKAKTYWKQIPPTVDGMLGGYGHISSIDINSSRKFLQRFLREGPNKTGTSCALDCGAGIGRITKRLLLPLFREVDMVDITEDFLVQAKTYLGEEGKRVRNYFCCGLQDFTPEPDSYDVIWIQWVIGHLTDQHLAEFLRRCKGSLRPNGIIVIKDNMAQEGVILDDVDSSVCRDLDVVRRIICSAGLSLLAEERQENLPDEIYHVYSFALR
# Procedure, shortened: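 Room-temperature NTMT1 reaction, 30 min, with 100 uM SAM and 1 uM SPKRIA substrate; enzyme 125 nM. Read-out: MTase-Glo luminescence, normalized to no-enzyme and DMSO controls.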
# [5] = biological target: Calcium and integrin-binding protein 1 (Homo sapiens) (UniProt Q99828); assay: Primary qHTS for Identification of Calcium Integrin Binding Protein 1 (CIB1) Competitor (AID 1508620);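 also: GST tagged CIB1 binding a fluorescein labelled alphaIIb integrin peptide tracer; top concentration of the series differs between compounds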
# Chain of Calcium and integrin-binding protein 1 (Homo sapiens) (Q99828 whole entry, looked up): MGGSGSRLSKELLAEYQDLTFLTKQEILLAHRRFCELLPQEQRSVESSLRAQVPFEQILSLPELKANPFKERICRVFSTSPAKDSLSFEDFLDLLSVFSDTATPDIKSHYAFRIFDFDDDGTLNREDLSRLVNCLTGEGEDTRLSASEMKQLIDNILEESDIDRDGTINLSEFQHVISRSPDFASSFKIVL
# Procedure, shortened: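 Fluorescence polarization competition: GST-tagged CIB1 (1 uM final) preincubated with compound 15 min at room temperature, then FITC-labelled alphaIIb peptide (100 nM final) added. After 15 min at room temperature, polarization read at Ex 480/Em 540.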
# [6] = A High-Content qHTS Against Drug Library for the Identification of Small Molecules that Inhibit DYT1 Early Onset Primary Dystonia-Associated Cell Pathology (AID 1645839; calls by dose curve; also: series mostly up to about 46 µM)
# Procedure, shortened: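 Cells were seeded and left for 24 h, then dosed with compound alongside tetracycline induction of mutant EGFP-TorsinA. They were incubated for 48 h, fixed in 4% paraformaldehyde, permeabilized and imaged for mislocalization (%pathology) and cell count.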
# [7] = biological target: Cytochrome P450 2C9 (Homo sapiens) (UniProt P11712); assay: Cytochrome P450 family 2 subfamily C member 9 (CYP2C9) small molecule antagonists: luciferase biochemical (cell-free) qHTS assay (AID 1645842; active = well fitted curve in the direction sought with a large enough effect in the repeat runs; an effect the other way counts as inactive or inconclusive; also: nearly all actives have a fitted effect of over 55% in size; also: potency is read from the fitted curve at half-maximal effect)
# Chain of Cytochrome P450 2C9 (Homo sapiens) (P11712 whole entry, looked up): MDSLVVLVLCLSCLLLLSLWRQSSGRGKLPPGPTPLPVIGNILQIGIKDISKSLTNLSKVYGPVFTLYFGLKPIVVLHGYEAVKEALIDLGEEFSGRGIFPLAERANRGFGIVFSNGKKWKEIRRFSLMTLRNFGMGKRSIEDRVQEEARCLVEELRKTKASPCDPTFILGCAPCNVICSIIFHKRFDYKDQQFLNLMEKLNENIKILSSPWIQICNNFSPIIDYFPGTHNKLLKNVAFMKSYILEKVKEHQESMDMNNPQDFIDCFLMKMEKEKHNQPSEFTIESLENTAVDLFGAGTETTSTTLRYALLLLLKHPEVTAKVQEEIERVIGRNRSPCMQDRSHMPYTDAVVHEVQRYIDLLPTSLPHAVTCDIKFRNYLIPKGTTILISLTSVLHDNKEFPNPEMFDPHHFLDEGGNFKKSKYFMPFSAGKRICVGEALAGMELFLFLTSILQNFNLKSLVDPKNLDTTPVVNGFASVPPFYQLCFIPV
# Procedure, shortened: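 P450-Glo CYP2C9 system: proluciferin substrate with enzyme in mix containing 0.4% BSA, 10 min at room temperature, then NADPH regeneration solution added and incubated 1 h at 37C. Detection reagent stopped reaction; luminescence read after 20 min as RLU.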
# [8] = Primary qHTS for inhibitors of nuclear receptor binding SET domain protein 2 (NSD2) in an isogenic RCH-ACV NSD2 p.E1099K mutant (9B) (AID 1645876); also: nearly all actives have a fitted effect of over 70% in size; also: potency is read from the fitted curve at half-maximal effect
# [9] = Primary qHTS for small molecule stabilizers of the endoplasmic reticulum resident proteome: Secreted ER Calcium Modulated Protein (SERCaMP) assay (AID 1508630)
# Procedure, shortened: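 The SH-SY5Y reporter protocol was run at 3 concentrations up to 38.3 uM (primary) or 11 concentrations (follow-up): 16 h compound, 100 nM thapsigargin for 4 h, then extracellular luciferase luminescence.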
# [10] = biological target: Cytochrome P450 2D6 (Homo sapiens) (UniProt P10635); assay: Cytochrome P450 family 2 subfamily D member 6 (CYP2D6) small molecule antagonists: luciferase biochemical (cell-free) qHTS assay (AID 1645840; active = well fitted curve in the direction sought with a large enough effect in the repeat runs; an effect the other way counts as inactive or inconclusive; also: series mostly up to about 57 µM; nearly all actives have a fitted effect of over 55% in size)
# Chain of Cytochrome P450 2D6 (Homo sapiens) (P10635 whole entry, looked up): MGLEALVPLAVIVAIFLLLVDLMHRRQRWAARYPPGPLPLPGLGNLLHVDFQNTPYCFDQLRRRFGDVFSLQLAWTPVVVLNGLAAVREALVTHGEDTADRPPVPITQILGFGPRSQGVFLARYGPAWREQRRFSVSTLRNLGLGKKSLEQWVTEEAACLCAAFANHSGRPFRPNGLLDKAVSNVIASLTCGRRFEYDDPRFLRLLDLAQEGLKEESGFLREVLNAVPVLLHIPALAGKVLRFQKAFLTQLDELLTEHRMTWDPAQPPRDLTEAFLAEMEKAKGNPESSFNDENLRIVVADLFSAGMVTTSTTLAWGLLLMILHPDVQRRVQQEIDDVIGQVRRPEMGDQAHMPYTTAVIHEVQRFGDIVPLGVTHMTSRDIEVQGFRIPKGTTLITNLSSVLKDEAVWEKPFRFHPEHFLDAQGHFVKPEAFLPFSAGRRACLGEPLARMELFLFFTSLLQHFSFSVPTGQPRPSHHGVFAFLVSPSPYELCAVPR
# Procedure, shortened: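 P450-Glo CYP2D6 system: proluciferin substrate converted by enzyme to luciferin, read by luminescence proportional to activity. Enzyme-substrate mix with compound 10 min at room temperature, then NADPH regeneration 1 h before detection reagent.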
# [11] = Primary qHTS for inhibitors of nuclear receptor binding SET domain protein 2 (NSD2) in an RCH-ACV wild type WT cells (2C) (AID 1645877); also: nearly all actives have a fitted effect of over 70% in size; also: potency is read from the fitted curve at half-maximal effect
smiles,measurement,setting,value
N.N.N.N.N.N.N.N.N.N.N.N.N.N.O.O.[Ru+4].[Ru+5].[Ru+5],Potency,[1],inactive
same,Potency,[2],7.08 µM (active)
same,Potency,[3],7.08 µM (active)
same,Potency,Papain (Carica papaya),inactive
same,Potency,[4],27.4 µM (active)
C=C[C@H]1CN2CC[C@@H]1C[C@@H]2[C@@H](O)c1ccnc2ccc(OC)cc12,Potency,[1],inactive
same,Potency,[2],3.98 µM (active)
same,Potency,[3],31.6 µM (active)
CCCCCCCCCCCCOCCO,Potency,[1],inactive
same,Potency,[5],inactive
same,Potency,[6],inactive
same,Potency,[7],inactive
same,Potency,[8],inactive
OC[C@H]1O[C@@H](n2cnc3c(Nc4ccccc4)ncnc32)[C@H](O)[C@@H]1O,Potency,[1],inactive
same,Potency,[9],inactive
O=c1[nH]c2cc(C(F)(F)F)ccc2n1-c1cc(C(F)(F)F)ccc1O,Potency,[1],inactive
same,Potency,[9],inactive
same,Potency,Papain (Carica papaya),inactive
CCCCCCCCCCCC(=O)[O][Sn]([CH2]CCC)([CH2]CCC)[O]C(=O)CCCCCCCCCCC,Potency,[1],inactive
same,Potency,[5],inactive
same,Potency,[6],inactive
same,Potency,[10],inactive
same,Potency,[7],inactive
same,Potency,[8],inactive
same,Potency,[11],inactive
CN1CCC[C@H]1c1cccnc1,Potency,[1],inactive
same,Potency,[9],inactive
Nc1ccc(O)c(C(=O)O)c1,Potency,[1],inactive
same,Potency,[9],inactive
same,Potency,[6],inactive
same,Potency,[10],inactive
same,Potency,[7],inactive
C[C@@H](NC(=O)/C(C#N)=C/c1ccc(O)c(O)c1)c1ccccc1,Potency,[1],inactive
same,Potency,[9],inactive
O=c1cc(-c2ccccc2)oc2ccccc12,Potency,[1],inactive
same,Potency,[5],inactive
same,Potency,[7],15.4 µM (active)
same,Potency,[4],50.1 µM (active)
O=C(OCc1ccccc1)c1ccccc1,Potency,[1],inactive
same,Potency,[9],inactive
same,Potency,[6],inactive
same,Potency,[10],inactive
same,Potency,[7],inactive
same,Potency,[8],inactive
same,Potency,[11],inactive
CN1CCc2cccc3c2C1Cc1ccc(O)c(O)c1-3 (stereo not drawn),Potency,[1],inactive
same,Potency,[9],inactive
Nc1nc2ccc([N+](=O)[O-])cc2s1,Potency,[1],inactive
same,Potency,[5],inactive
same,Potency,[6],inactive
same,Potency,[8],21.7 µM (active)
same,Potency,[11],19.3 µM (active)
C=CC(=O)c1ccc(CCCCCC)cc1,Potency,[1],inactive
same,Potency,[9],inactive
CO[C@@]1(NC(=O)Cc2cccs2)C(=O)N2C(C(=O)O)=C(COC(N)=O)CS[C@@H]21,Potency,[1],inactive
same,Potency,[5],inactive
same,Potency,[6],inactive
same,Potency,[10],inactive
same,Potency,[7],inactive
same,Potency,[8],inactive
same,Potency,[11],inactive
O=c1[nH]c2cc(Cl)c(Cl)cc2[nH]c1=O,Potency,[1],inactive
same,Potency,[9],inactive

# Reference: PubChem BioAssay (NCATS)
